About 760 (69%) of roughly 1,100 compounds were called active. No rule for the calls is given here. The set was probably picked from earlier hits. This is one part of the list.

The source of these data is PubChem BioAssay AID1259417 (TB Discovery Research, Infectious Disease Research Institute, 2018).

The nature of the assay: M. tuberculosis growth inhibition, HTS (AID 1259417).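 Also: bacteria grown with compound for 5 days at 37 °C.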 The conditions noted are these: stronger effect = higher value, concentration not given here.
The mark [1] stands for this setting: M. tuberculosis DsRed fluorescence growth inhibition.
[2] abbreviates: M. tuberculosis growth inhibition.

The term inhibition denotes the drop in the measured response relative to a control, in per cent. For the molecule `CCN1CCN(c2ccc(NC(=O)CC34CC5CC(CC(C5)C3)C4)cc2Cl)CC1`, the inhibition under setting [1] is 32.7% (active) and the inhibition under setting [2] stood at 46.9%.

As to `Oc1ccc(Br)cc1C1=NNC(c2ccc(F)cc2)C1` (stereo not given), the inhibition under setting [1] was 99.5% (active) and the inhibition under setting [2] is 100%.

For `Cc1cc(Cl)ccc1NC(=O)CCc1ccc(S(=O)(=O)NC(C)C)cc1`, the inhibition is 94.8% (active) under setting [1] and 83.1% under setting [2].

For `CCOC(=O)c1c(NC(=S)NC2CCN(Cc3ccccc3)CC2)sc(C)c1-c1ccccc1`, the inhibition by setting is: under setting [1], 21.1% (inactive); under setting [2], -12.2%.

As for `CCCCCCCCOC(=O)c1c(CSC(=N)N)n(C)c2cc(Br)c(OC(C)=O)cc12`, the inhibition is 26.7% (inactive) under setting [1] and 4.13% under setting [2].

Consider `Brc1ccc2ncnc(Nc3ccc(N4CCCC4)cc3)c2c1`, for which the inhibition is 100% (active) under setting [1] and 99.7% under setting [2].

`CCc1cccc2c(C(=O)COC(=O)c3ccc([N+](=O)[O-])s3)c[nH]c12`: the inhibition is, setting by setting: under setting [1], 91.9% (active); under setting [2], 95.3%.

With `CS(=O)(=O)Cc1nc2ccccc2oc1=O`, the inhibition under setting [1] is 99.8% (active) and the inhibition under setting [2] is 99.5%.

With `CCOC(=O)c1c(-c2ccc(OC)c(OC)c2)csc1NC(=O)c1cccc(OC)c1OC`, the inhibition is, setting by setting: under setting [1], 4.18% (inactive); under setting [2], -8.63%.

With `CCOC(=O)c1c(NC(=O)c2cccc(OC)c2)sc(C)c1-c1ccccc1`, the inhibition was 0.932% (inactive) under setting [1] and -15.9% under setting [2].

For `CC1CC(C)CN(C(=O)c2ccc(CNc3c(N4CCCC4)c(=O)c3=O)cc2)C1` (stereo not given), the inhibition is, setting by setting: under setting [1], 97.5% (active); under setting [2], 90%.

For `Cc1ccc(C)c(-c2nnc(NC(=O)c3cc(Cl)sc3Cl)o2)c1`, the inhibition runs as follows: under setting [1], 99.2% (active); under setting [2], 96.3%.

Take `CC(Sc1nnc(N)s1)C(=O)Nc1nc2c(s1)CCCC2` (stereo not given): the inhibition under setting [1] is 18.7% (inactive) and the inhibition under setting [2] is 26%.

Regarding `CCCOc1ccccc1-c1nc(SCC(=O)OCC)n[nH]1`, the inhibition under setting [1] is 2.36% (active) and the inhibition under setting [2] was 37.9%.

For `CCOC(=O)COc1cc(OCC(=O)OCC)c2c(=O)cc(-c3ccccc3)oc2c1`, the inhibition under setting [1] was 63.7% (active) and the inhibition under setting [2] amounted to 71.2%.

Regarding `COC(=O)COc1ccc2c(=O)c(Oc3ccccc3)c(C)oc2c1`, the inhibition was 77.7% (active) under setting [1] and 88.9% under setting [2].

Consider `COc1cccc(Nc2nc(-c3ccccn3)cs2)c1`, for which the inhibition by setting is: under setting [1], 93.6% (active); under setting [2], 93.4%.

Turning to `C=CCn1c(-c2cccs2)nc2ccccc21`, the inhibition under setting [1] is 97.1% (active) and the inhibition under setting [2] is 100%.

In the case of `O=C(NNc1nc2c(F)cc(F)cc2s1)c1coc2ccccc2c1=O`, the inhibition is, setting by setting: under setting [1], -0.752% (inactive); under setting [2], -17.4%.

In the case of `C=CCc1cc(C)ccc1OCCCCn1ccnc1`, the inhibition reads like this: under setting [1], 99.4% (active); under setting [2], 100%.

Consider `COc1ccc(CCNc2cc(C)nc3c(-c4ccccc4)c(C)nn23)cc1OC`, for which the inhibition by setting is: under setting [1], 98.5% (active); under setting [2], 98.9%.

On to `CSc1ccc(C(=O)C2CCCN(Cc3cc4ccccc4[nH]3)C2)cc1` (stereo not given), for which the inhibition is 4.22% (inactive) under setting [1] and -24.7% under setting [2].

Turning to `CC1(C)C=Cc2c(nc3ccccc3c2NCc2ccccc2)C1`, the inhibition by setting is: under setting [1], 16.7% (active); under setting [2], 35.8%.

With `O=C(CSc1ccc(Cl)cc1)Nc1ccc(Cl)c(C(F)(F)F)c1`, the inhibition was 0.0104% (inactive) under setting [1] and -15.8% under setting [2].

Regarding `COC(=O)c1ccc(CSc2nnc(-c3ccncc3)o2)o1`, the inhibition by setting is: under setting [1], 14.3% (active); under setting [2], 39.6%.

With `Cc1ccc(Nc2nc(NCc3ccco3)c3ccccc3n2)cc1`, the inhibition runs as follows: under setting [1], 69% (active); under setting [2], 45.4%.

Take `CN(Cc1ccccc1)C(=S)NC(=O)c1cccs1`: the inhibition reads like this: under setting [1], 23.4% (active); under setting [2], 33.4%.

Turning to `CCOC(=O)N1CCN(C(=O)CSc2nnc(-c3cc(OC)cc(OC)c3)o2)CC1`, the inhibition by setting is: under setting [1], 24.7% (inactive); under setting [2], 11.7%.

Regarding `CCOC(=O)c1cc(-c2ccccc2)sc1NC(=S)NC1CCN(Cc2ccccc2)CC1`, the inhibition reads like this: under setting [1], 18.5% (inactive); under setting [2], 1.16%.

For the molecule `CCSc1ccc(CC(=O)Nc2nnc(-c3ccc4c(c3)OCCO4)o2)cc1`, the inhibition under setting [1] is 2.15% (inactive) and the inhibition under setting [2] is 7.09%.

With `O=S1(=O)C=C(Sc2nnc(-c3ccccc3)o2)c2ccccc21`, the inhibition by setting is: under setting [1], 100% (active); under setting [2], 101%.

For `O=C(Nc1nnc(-c2ccc3c(c2)CCCC3)o1)c1ccc(Cl)cc1Cl`, the inhibition is -1.63% (inactive) under setting [1] and -9.7% under setting [2].

For `Cn1c(NC(=O)c2ccccc2)nc2ccccc21`, the inhibition by setting is: under setting [1], 98.3% (active); under setting [2], 99.7%.

On to `N#Cc1ccc(NC(=O)CSc2ccc(Cl)cc2)cc1`, for which the inhibition under setting [1] was 10.6% (active) and the inhibition under setting [2] was determined as 56.7%.

For the molecule `CC1(C)CC(=O)C2=C(C1)OC(N)=C([N+](=O)[O-])C2c1ccc(C#N)s1` (stereo not given), the inhibition is 10.4% (active) under setting [1] and 32.4% under setting [2].

Consider `Brc1c(OCCCn2ccnc2)ccc2ccccc12`, for which the inhibition under setting [1] was 98.3% (active) and the inhibition under setting [2] turned out to be 99%.

For the molecule `O=C(Nc1nnc(-c2ccc3c(c2)CCCC3)o1)c1ccccc1Cl`, the inhibition by setting is: under setting [1], -2.21% (inactive); under setting [2], -7.28%.

`Cc1ccccc1C(=O)Nc1sc2c(c1C(=O)NCCO)CCC(C(C)(C)C)C2` (stereo not given): the inhibition by setting is: under setting [1], 5.07% (inactive); under setting [2], -17.9%.

With `O=[N+]([O-])c1ccc(N2CCN(CCO)CC2)cc1NCCOc1cccc2ccccc12`, the inhibition is 10.3% (inactive) under setting [1] and -3.69% under setting [2].

As to `O=C(Nc1ccc(Cl)cc1C(F)(F)F)c1ccc([N+](=O)[O-])o1`, the inhibition was 60.7% (active) under setting [1] and 58.1% under setting [2].

`Cc1ccc(C(=O)Nc2ccc([N+](=O)[O-])cc2)s1`: the inhibition by setting is: under setting [1], 98.3% (active); under setting [2], 94.8%.

Consider `CCOC(=O)CSc1nnc(-c2ccc(OC)cc2OC)o1`, for which the inhibition is 42.1% (active) under setting [1] and 70.4% under setting [2].

As for `CCn1cc(C(=O)O)c(=O)c2cc(F)c(N3CCN(C(=S)Nc4cc(C(F)(F)F)ccc4Cl)CC3)cc21`, the inhibition by setting is: under setting [1], 47.9% (active); under setting [2], 61.9%.

For `CCOC(=O)c1cc(-c2csc(COc3ccc(Cl)cc3)n2)on1`, the inhibition is 100% (active) under setting [1] and 99.5% under setting [2].

In the case of `COc1ccc(Cc2nnc(SCC(=O)Nc3ccc(C(C)C)cc3)o2)cc1`, the inhibition reads like this: under setting [1], 6.85% (inactive); under setting [2], 9.66%.
